Data on 49 compounds can be found in the supplement of paper PMC13380429.

For test [1], the system named is Vero E6 infected with SARS-CoV-2. The test is described as follows: morphology score (similarity to uninfected cells); higher = more like uninfected cells. As to conditions: 24 h.
The test system is the same in test [2]. The test is described as follows: SARS-CoV-2 infection rate relative to infected DMSO; higher = more infection, active = 60 or less. As to conditions: 24 h.

SMILES strings stand for the structures.

In test [1], `Cc1cccc(C)c1NC(=O)CN1CCCCCC1` [pincainide] (10 µM) displayed a morphology score of 0.00868. Further, the SARS-CoV-2 infection rate in test [2] was 106% (inactive).

As for `CN1CCCCC1CCN1c2ccccc2Sc2ccc([S+](C)[O-])cc21` (stereo not drawn) [mesoridazine] (10 µM), the morphology score in test [1] turned out to be 0.323. The SARS-CoV-2 infection rate in test [2] was 91% (inactive).

`O=C(O)CCCCCCCC(=O)O` [azelaic-acid] (10 µM) came in with a morphology score in test [1] of 0.0279. In addition, the SARS-CoV-2 infection rate in test [2] is 104% (inactive).

In test [1], `CC(C(=O)O)c1cccc(Oc2ccccc2)c1` (stereo not drawn) [fenoprofen] (10 µM) gave a morphology score of 0.0202. Further, the SARS-CoV-2 infection rate in test [2] is 108% (inactive).

Regarding `COC(=O)C1=C(C)NC(C)=C([N+](=O)[O-])[C@@H]1c1ccccc1C(F)(F)F` (racemic) (10 µM), the morphology score in test [1] came to 0.192. Further, the SARS-CoV-2 infection rate in test [2] is 91.8% (inactive).

In turn, `CN1CCC(CNc2ccc3ncc(-c4cccc(OC(F)(F)F)c4)n3n2)CC1` (0.833333 µM) had a morphology score in test [1] of 0.201. Besides, the SARS-CoV-2 infection rate in test [2] is 108% (inactive).

In turn, `N#Cc1ccc(-c2csc(NN=C3CCCC3)n2)cc1` [remodelin] (10 µM) yielded a morphology score in test [1] of 0.0343. Besides, the SARS-CoV-2 infection rate in test [2] is 100% (inactive).

In turn, `CCN(CC)CCOC(=O)C(Cc1cccc2ccccc12)CC1CCCO1` (mixture of isomers) [naftidrofuryl] (10 µM) returned a morphology score in test [1] of 0.14. Also, in test [2], the SARS-CoV-2 infection rate was 104% (inactive).

In test [1], `O=C1C=C2C=C[C@@H]3C[C@@]2(O1)[C@H]1CCCCN31` [securinine] (10 µM) gave a morphology score of 0.327. In test [2], the SARS-CoV-2 infection rate was 85.5% (inactive).

As for `COc1ccc2nc3c(c(N)c2c1)CCCC3` [7-methoxytacrine] (10 µM), the morphology score in test [1] is 0.597. In addition, the SARS-CoV-2 infection rate in test [2] was 64.5% (inactive).

Take `C[C@](N)(Cc1ccc(O)c(O)c1)C(=O)O` [methyldopa] (10 µM): in test [1], the morphology score was -0.111. Besides, the SARS-CoV-2 infection rate in test [2] was 97.5% (inactive).

As to `CCN(CC)C(=S)SSC(=S)N(CC)CC` [disulfiram] (10 µM), the morphology score in test [1] was found to be 0.548. Also, the SARS-CoV-2 infection rate in test [2] was 23% (active).

Consider `c1ccc(CN(CC2=NCCN2)c2ccccc2)cc1` [antazoline] (10 µM), for which, in test [1], the morphology score is -0.22. The SARS-CoV-2 infection rate in test [2] is 112% (inactive).

With `NCC(=O)Nc1ccc(-n2nc(C(F)(F)F)cc2-c2ccc3c(ccc4ccccc43)c2)cc1` (0.833333 µM), the morphology score in test [1] was -0.089. Besides, in test [2], the SARS-CoV-2 infection rate is 99.5% (inactive).

In test [1], `O=C(Nc1cc(C(F)(F)F)cc(C(F)(F)F)c1)c1cnc(Cl)nc1C(F)(F)F` (10 µM) showed a morphology score of -0.17. In test [2], the SARS-CoV-2 infection rate is 111% (inactive).

The compound `O=C(O)c1cc2ccccc2s1` (10 µM) had a morphology score in test [1] of 0.0676. In addition, the SARS-CoV-2 infection rate in test [2] is 88% (inactive).

`O=C(Nc1c(-c2cccs2)nc2ccccn12)c1ccc(Cl)cc1` (10 µM) had a morphology score in test [1] of 0.204. Further, in test [2], the SARS-CoV-2 infection rate is 84% (inactive).

Regarding `N#Cc1cn([C@@H]2O[C@H](CO)[C@@H](O)[C@H]2O)c2ncnc(N)c12` [toyocamycin] (0.833333 µM), the morphology score in test [1] was -0.0555. Also, the SARS-CoV-2 infection rate in test [2] was 104% (inactive).

In turn, `N#Cc1ccc(NCCNCC(=O)N2CCC[C@H]2C#N)nc1` (10 µM) gave a morphology score in test [1] of -0.0945. Further, the SARS-CoV-2 infection rate in test [2] is 114% (inactive).

`c1ccc2nc(C3=NCCN3)ccc2c1` (10 µM) gave a morphology score in test [1] of 0.125. Moreover, in test [2], the SARS-CoV-2 infection rate was 93% (inactive).

Compound `CC1(C)OC(=O)C(OCC2CC2)=C1c1ccc(S(C)(=O)=O)cc1` [firocoxib] (10 µM) displayed a morphology score in test [1] of 0.218. Further, the SARS-CoV-2 infection rate in test [2] was 84.5% (inactive).

Turning to `C[C@@H](N[C@H]1CCCC[C@@H]1NC(=O)c1ccc(Cl)cc1)c1cccc2ccccc12` [Calhex-231] (10 µM), the morphology score in test [1] came to 0.134. Moreover, in test [2], the SARS-CoV-2 infection rate was 91.5% (inactive).

As for `Cc1cnc(C(=O)NCCc2ccc(S(=O)(=O)NC(=O)NC3CCCCC3)cc2)cn1` [glipizide] (10 µM), the morphology score in test [1] came out at 0.218. Further, in test [2], the SARS-CoV-2 infection rate is 96% (inactive).

For `C[C@](N)(Cc1ccc(O)cc1)C(=O)O` [metirosine] (10 µM), the morphology score in test [1] was -0.111. In test [2], the SARS-CoV-2 infection rate was 112% (inactive).

Consider `C=CCN1CCc2cc(O)c(O)cc2[C@H](c2ccccc2)C1` (10 µM), for which the morphology score in test [1] is -0.0101. The SARS-CoV-2 infection rate in test [2] is 95% (inactive).

Compound `CC1Oc2cc(cnc2N)-c2c(nn(C)c2C#N)CN(C)C(=O)c2ccc(F)cc21` (stereo not drawn) (10 µM) gave a morphology score in test [1] of 0.32. The SARS-CoV-2 infection rate in test [2] is 99.5% (inactive).

`COc1c2occc2c(OC)c2c(=O)cc(C)oc12` [khellin] (10 µM) returned a morphology score in test [1] of -0.102. The SARS-CoV-2 infection rate in test [2] was 109% (inactive).

`COc1ccc(/C=C/C(=O)Nc2ccccc2C(=O)O)cc1OC` [tranilast] (10 µM): in test [1], the morphology score turned out to be 0.0917. In addition, the SARS-CoV-2 infection rate in test [2] was 108% (inactive).

`O=C(O)c1nn(Cc2ccc(Cl)cc2Cl)c2ccccc12` [lonidamine] (10 µM) had a morphology score in test [1] of 0.0313. Further, the SARS-CoV-2 infection rate in test [2] is 110% (inactive).

The compound `CC(C)C[C@@H](N)C1(c2ccc(Cl)cc2)CCC1` (10 µM) showed a morphology score in test [1] of -0.0886. Also, the SARS-CoV-2 infection rate in test [2] is 116% (inactive).

Consider `O=C(NC(=O)c1c(F)cccc1Cl)NC1c2ccccc2-c2ccccc21` (10 µM), for which the morphology score in test [1] was found to be 0.143. Moreover, the SARS-CoV-2 infection rate in test [2] was 102% (inactive).

In turn, `O=C(/C=C\n1cnc(-c2cc(C(F)(F)F)cc(C(F)(F)F)c2)n1)N1CC(F)(F)C1` (10 µM) returned a morphology score in test [1] of -0.303. In addition, the SARS-CoV-2 infection rate in test [2] is 116% (inactive).

`O=C(c1ccc2nccnc2c1)N1CCCCC1` [ampalex] (10 µM): the morphology score in test [1] is -0.0456. Further, the SARS-CoV-2 infection rate in test [2] was 104% (inactive).

As for `C#Cc1cccc(Nc2ncnc3cc4c(cc23)OCCOCCOCCO4)c1` [icotinib] (0.833333 µM), the morphology score in test [1] is -0.00998. Besides, the SARS-CoV-2 infection rate in test [2] is 117% (inactive).

With `O=c1c(-n2ccnn2)c[nH]n1-c1cc(N2CCOCC2)ncn1` [molidustat] (10 µM), the morphology score in test [1] turned out to be 0.0599. Further, the SARS-CoV-2 infection rate in test [2] is 98.5% (inactive).

As for `CCC(COC(=O)c1cc(OC)c(OC)c(OC)c1)(c1ccccc1)N(C)C` (stereo not drawn) [trimebutine] (10 µM), the morphology score in test [1] is 0.103. Besides, in test [2], the SARS-CoV-2 infection rate was 91% (inactive).

`O=C1NCN(c2ccccc2)C12CCN(CCCC(c1ccc(F)cc1)c1ccc(F)cc1)CC2` [fluspirilene] (10 µM) showed a morphology score in test [1] of 0.056. Moreover, the SARS-CoV-2 infection rate in test [2] is 113% (inactive).

The compound `CC1OC2(CS1)CN1CCC2CC1` (stereo not drawn) [cevimeline] (10 µM) displayed a morphology score in test [1] of 0.0787. Also, the SARS-CoV-2 infection rate in test [2] is 98% (inactive).

In turn, `CC(=O)Nc1ccc(OC(C)=O)cc1` [diacetamate] (10 µM) displayed a morphology score in test [1] of 0.116. Further, in test [2], the SARS-CoV-2 infection rate was 99.5% (inactive).

In turn, `Nc1ncnc2c1c(-c1ccc(Oc3ccccc3)cc1)nn2C1CCCC1` (10 µM) registered a morphology score in test [1] of -0.00746. The SARS-CoV-2 infection rate in test [2] was 122% (inactive).

For the compound `Cc1cc2cc3c(C)cc(=O)oc3c(C)c2o1` [trioxsalen] (10 µM), the morphology score in test [1] came to 0.133. The SARS-CoV-2 infection rate in test [2] was 94% (inactive).

Turning to `O=C1NC(=S)NC(=O)C1C(=O)Nc1ccccc1` [merbarone] (10 µM), in test [1], the morphology score amounted to 0.103. For the same compound, the SARS-CoV-2 infection rate in test [2] is 99% (inactive).

In test [1], `Nc1cccc(CNC(=O)c2ccc(Oc3ccc(OCc4cccc(F)c4)cc3)nc2)c1` (10 µM) registered a morphology score of -0.419. Further, in test [2], the SARS-CoV-2 infection rate is 119% (inactive).

With `CCS(=O)(=O)c1ccc2oc(-c3ccc4ccccc4c3)nc2c1` [ezutromid] (10 µM), the morphology score in test [1] came out at 0.174. Also, in test [2], the SARS-CoV-2 infection rate is 98.5% (inactive).

`CC(=O)N1CCC[C@H]1C(=O)N[C@@H](Cc1cnc[nH]1)C(=O)N[C@@H](CO)C(=O)N[C@@H](CS)C(=O)N[C@@H](CC(N)=O)C(N)=O` (10 µM) gave a morphology score in test [1] of 0.0957. In addition, the SARS-CoV-2 infection rate in test [2] is 93% (inactive).

Consider `CCC(=N\O)/C(C)=C/c1ccc(F)cc1` (10 µM), for which, in test [1], the morphology score was 0.0411. In test [2], the SARS-CoV-2 infection rate was 110% (inactive).

As to `c1cc(Nc2cc(C3CC3)n[nH]2)nc(Nc2ccc3[nH]cnc3c2)n1` (0.833333 µM), the morphology score in test [1] was -0.282. Moreover, the SARS-CoV-2 infection rate in test [2] was 110% (inactive).

`C[C@H]1O[C@@H](O[C@H]2CC[C@@]3(C)[C@H](CC[C@@H]4[C@@H]3C[C@@H](O)[C@]3(C)[C@@H](C5=CC(=O)OC5)CC[C@]43O)C2)C[C@H](O)[C@@H]1O[C@H]1C[C@H](O)[C@H](O[C@H]2C[C@H](O)[C@H](O[C@@H]3O[C@H](CO)[C@@H](O)[C@H](O)[C@H]3O)[C@@H](C)O2)[C@@H](C)O1` [deslanoside] (0.833333 µM): the morphology score in test [1] is -0.123. Moreover, the SARS-CoV-2 infection rate in test [2] was 114% (inactive).

In test [1], `COC(=O)[C@H](Cc1cccc(C(=N)N)c1)[C@@H](C)NC(=O)c1ccc(-c2cc[n+]([O-])cc2)cc1` [otamixaban] (10 µM) came in with a morphology score of -0.0764. Also, in test [2], the SARS-CoV-2 infection rate is 100% (inactive).
